Test [1] can be described thus: reducers of endogenous Her2 protein level, primary screen, SKBR3 breast tumor cells, AlphaScreen, ATP viability (AID 461;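 active means Her2 level under about 52% in both replicate screens, with viability over 70% of control, limit read from the data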;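 on Her2 level: lower value means less Her2 protein in the cells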;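 on viability: percent of carrier control wells set as 100% viability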). To be noted: 18-24 h, measured here: SKBR3 viability, ATP luminescence, at 10 µM. On the technique in general: Alpha assays give light when donor and acceptor beads are brought close together.
For test [2], the target named is Receptor tyrosine-protein kinase erbB-2 (Homo sapiens) (UniProt P04626). The test is described as above. Conditions: 18-24 h, at 10 µM, stronger effect = lower value.
Chain of Receptor tyrosine-protein kinase erbB-2 (Homo sapiens) (P04626 whole entry, looked up): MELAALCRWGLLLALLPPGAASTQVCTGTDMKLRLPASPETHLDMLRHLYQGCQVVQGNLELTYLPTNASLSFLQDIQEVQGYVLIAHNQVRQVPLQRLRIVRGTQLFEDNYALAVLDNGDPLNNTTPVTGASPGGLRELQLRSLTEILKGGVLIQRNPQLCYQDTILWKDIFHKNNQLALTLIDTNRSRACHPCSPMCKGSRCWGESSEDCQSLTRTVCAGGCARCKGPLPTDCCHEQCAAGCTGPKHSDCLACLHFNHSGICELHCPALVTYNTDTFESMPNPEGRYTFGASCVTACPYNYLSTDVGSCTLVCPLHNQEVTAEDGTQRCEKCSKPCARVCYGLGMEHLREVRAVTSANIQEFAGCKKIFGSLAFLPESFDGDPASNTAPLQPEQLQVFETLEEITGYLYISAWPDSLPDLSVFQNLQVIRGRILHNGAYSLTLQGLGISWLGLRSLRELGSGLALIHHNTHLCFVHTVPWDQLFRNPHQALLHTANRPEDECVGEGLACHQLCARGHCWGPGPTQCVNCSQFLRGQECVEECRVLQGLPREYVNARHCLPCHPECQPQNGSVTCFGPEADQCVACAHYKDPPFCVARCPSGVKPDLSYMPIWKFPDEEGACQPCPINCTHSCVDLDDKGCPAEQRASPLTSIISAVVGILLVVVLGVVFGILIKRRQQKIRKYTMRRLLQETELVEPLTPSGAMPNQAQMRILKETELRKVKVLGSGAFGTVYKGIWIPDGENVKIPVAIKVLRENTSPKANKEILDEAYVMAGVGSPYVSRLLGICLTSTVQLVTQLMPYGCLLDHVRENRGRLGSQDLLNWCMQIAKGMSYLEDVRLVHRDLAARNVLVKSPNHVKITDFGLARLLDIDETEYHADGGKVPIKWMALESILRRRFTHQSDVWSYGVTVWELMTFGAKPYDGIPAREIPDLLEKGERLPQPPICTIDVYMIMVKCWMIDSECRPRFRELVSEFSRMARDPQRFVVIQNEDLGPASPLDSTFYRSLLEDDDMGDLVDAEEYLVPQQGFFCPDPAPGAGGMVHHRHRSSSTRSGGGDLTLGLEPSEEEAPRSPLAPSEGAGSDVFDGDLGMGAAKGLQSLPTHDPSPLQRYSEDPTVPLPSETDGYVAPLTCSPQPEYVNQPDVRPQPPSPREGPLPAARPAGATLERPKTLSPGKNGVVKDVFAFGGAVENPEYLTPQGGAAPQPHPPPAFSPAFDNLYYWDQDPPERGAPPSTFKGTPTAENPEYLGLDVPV
A short description of test [3]: SK-BR-3 cell growth inhibitors, pilot screen, 24 h, human (AID 572;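 active means viability at or below 10% of carrier control in both of two separate runs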;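 further: compound exposure lasted between 18 and 24 h rather than exactly 24 h; 100% = carrier-treated control wells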). To be noted: SK-BR-3 viability, CellTiter-Glo luminescence, at 10 µM, stronger effect = lower value. A general note: Cellular ATP, detected with luciferase, serves as a proxy for viable cell number.
A short description of test [4]: HUVEC growth inhibition – cell-based, human, primary screen (AID 575;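 active means viability at or below 30% in both replicate assays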;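 further: 100% = median of untreated cell wells with 0.1% DMSO on each plate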). Conditions: HUVEC proliferation, CellTiter-Glo luminescence, 72 h; at 10 µM; stronger effect = lower value.
A short description of test [5]: growth inhibitors of H69AR lung tumor, primary screen, human, duplicate replicates (AID 580;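 active means viability at or under a set limit in both replicates, limit being median viability minus 3 SD, cut at about 48% in these data, passing the limit was not always enough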;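 further: 100% = mean luminescence of untreated wells and 0% = no signal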). To be noted: H69AR lung tumor cells viability, ATP luminescence, 72 h; at 10 µM; stronger effect = lower value.
Test [6] can be described thus: reversal of MRP1-mediated doxorubicin resistance, pilot screen, H69AR cells, doxorubicin co-treatment (AID 601;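 active means viability loss from added drug above about 55%, and viability with drug at most 40%, in both replicates, limit read from the data, passing the limit was not always enough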). Conditions: CellTiter-Glo, 72 h, at 10 µM; for differential viability (reversal): stronger effect = higher value.
Test [7] in a line: 384-well plate pilot, post-Golgi transport modulator project, inhibition of yeast transport mutant growth (AID 636; in the data active means inhibition above about 31%). To be noted: absorbance 615 nm, about 18 h, stronger effect = higher value.
A short description of test [8]: growth suppression of yeast trafficking mutant, preliminary HTS, modulators of trafficking downstream of Golgi apparatus project, 1536-format plate, OD 615 nm (AID 637; in the data active means inhibition above about 30%). Conditions: yeast transport mutant growth, absorbance 615 nm, 18 h; stronger effect = higher value.
Test [9] is described as follows: OD615 S. cerevisiae growth inhibition, permissive medium, pilot counter-assay, permissive growth control for S. cerevisiae lifespan shortening project (AID 705;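 active means growth inhibition above 25% in both replicates, a cutoff set 3 SD above the mean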). Conditions: OD615, 24 h, at 10 µM, stronger effect = higher value.
The nature of test [10]: Restrictive medium S. cerevisiae growth inhibition, OD615, pilot screen of yeast lifespan reduction project, restrictive growth control (AID 706;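 active means growth inhibition above a set limit, 3 SD over mean compound inhibition, in both replicates, cut at about 43% in these data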;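 further: modified DeaD lifespan yeast strain shifted to restrictive glucose medium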). To be noted: OD615, 48 h, at 10 µM, stronger effect = higher value.
Test [11] can be described thus: viability gain of MRP-1-high H69AR cells under doxorubicin, pilot screen, MRP-1 activator project, CellTiter-Glo, duplicate (AID 807;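 active means viability increase at or above a cutoff of the median across tested compounds plus 3 SD, cut at about 8.5% in these data, passing the limit was not always enough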;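 further: compound pretreatment 18-22 h then 72 h combined with doxorubicin; 0% = doxorubicin alone and 100% = vehicle without doxorubicin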). Conditions: H69AR viability with doxorubicin, CellTiter-Glo luminescence; at 10 µM; stronger effect = higher value.
A short description of test [12]: growth suppression of beta-catenin knockout HCT116, pilot screen, human colon tumor cells (AID 823;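 active means cell viability at or below a set limit in both duplicate runs, the limit being the all-compound median minus 4 SD, cut at about 23% in these data, passing the limit was not always enough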;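 further: 0% = wells killed by 20 µM Hyamine and 100% = untreated DMSO cell wells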). To be noted: CellTiter-Glo, 60 h, at 10 µM, stronger effect = lower value.
The nature of test [13]: inhibitors of the yeast RAM network, pilot screen, dse1pr::URA3 reporter, 5-FOA selection (AID 869;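 active means inhibition over a set limit, the all-compound mean plus 3 SD, in both replicate runs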;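 further: 0% = DMSO wells with no growth and 100% = 10 µM 1-NA-PP1 with full growth; RAM network block rescues cells from 5-FOA so hits raise OD615 growth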). To be noted: S. cerevisiae dse1pr::URA3 5-FOA growth, OD615, 2 d; at 10 µM; stronger effect = higher value; strain carries analog-sensitive mutant Cbk1 kinase.
A short description of test [14]: RAM signaling pathway blockade in yeast – S. cerevisiae, Pdr1DBD-CYC8 efflux-inhibited sensitized strain, primary screen (AID 1298).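 Further: 0% = DMSO untreated cells without growth and 100% = 10 µM 1-NA-PP1 full growth; higher means more yeast growth rescued from 5-FOA killing.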 To be noted: S. cerevisiae cbk1-as DSE1-URA3 strain, 5-FOA growth OD615, 2 d; at 50 µM; stronger effect = higher value.
Test [15] is described as follows: growth suppression of PTEN-deleted HCT116, pilot screen, cell-based, HCT116 clonal line, CellTiter-Glo (AID 824;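 active means viability at or below 27.92% in each of two runs, the all-compound median minus 4 SD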;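 further: 0% = 20 µM Hyamine control and 100% = vehicle cell control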). Conditions: 60 h, at 10 µM, stronger effect = lower value.
The mark [16] stands for this setting: H69AR cells + 2 uM doxorubicin, measured here: viability with 2 uM doxorubicin, stronger effect = lower value.
Where [17] appears, read: H69AR cells, compound alone cytotoxicity.

Results filed as inconclusive are left out. Calls of active or inactive are those of the source.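 How the source made its calls, unless noted: active means RAM network inhibition above 8.4% in each of two replicates, 3 SD over the compound average; inconclusive means above 8.4% inhibition in only one replicate; inactive means 8.4% inhibition or less in each replicate.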

Usually viability stands for a read-out of living cells in per cent, often relative to untreated cells. In general, inhibition refers to the change of the read-out against control, counted positive when it falls. In the case of `Cc1ccc(Cn2c(CN3CCOCC3)nc3c2c(=O)n(C)c(=O)n3C)cc1`, the viability is 80.5% in test [1]; 80.5% (inactive) in test [3]; 90.5% (inactive) in test [4]; 102% (inactive) in test [5]; 99.6% in test [6] (setting [16]); 102% in [6] (setting [17]). Moreover, the viability in [12] is 92.4% (inactive). In test [2], the Her2 level is 89.5% (inactive). Further, the differential viability (reversal) in [6] (H69AR cells + 2 uM doxorubicin) is 2.54% (inactive). The inhibition in [7] is -5.14% (inactive); in test [8], 0% (inactive); in test [13], 2.71% (inactive). In addition, the growth inhibition in [9] is -18% (inactive); in test [10], -8.04% (inactive). In addition, the viability increase in test [11] is -4.67% (inactive). In addition, the RAM network inhibition in [14] is 2.86% (inactive).
Regarding `COc1cccc(-c2nc(CS(=O)(=O)CC(=O)NCc3ccc(Cl)cc3)c(C)o2)c1`, the viability in test [1] is 72.5%; in test [3], 72.5% (inactive); in [4], 42.8% (inactive); in test [5], 87.9% (inactive); in [6] (setting [16]) it was 77.8%; in test [6] (setting [17]), 87.9%. The figures for the viability in test [12] and in [15] were 87.1% (inactive) and 89.3% (inactive), respectively. Besides, the Her2 level in test [2] was 71% (inactive). Further, the differential viability (reversal) in [6] (H69AR cells + 2 uM doxorubicin) was 10.1% (inactive). In addition, the results for the inhibition in test [7], in test [8] and in test [13] were 0.4% (inactive), -2.3% (inactive) and 2.36% (inactive), respectively. Besides, the growth inhibition in test [9] was -8.85% (inactive); in [10] it was -2.68% (inactive). For the same compound, the viability increase in [11] was -3.55% (inactive). Besides, in [14], the RAM network inhibition is 5.41% (inactive).
`CCOc1ccc(N(CC(=O)Nc2ccc(C)c(C)c2)S(=O)(=O)c2c(C)noc2C)cc1`: the viability in test [1] is 101%; in test [3], 101% (inactive); in test [4], 68.8% (inactive); in test [5], 53.8% (inactive); in test [6] (setting [16]), 68.2%; in test [6] (setting [17]), 53.8%. The viability in test [12] is 27.4% (inactive). For the same compound, the Her2 level in test [2] was 75% (inactive). In [6] (H69AR cells + 2 uM doxorubicin), the differential viability (reversal) is -14.4% (inactive). Further, the inhibition in test [7] was -0.13% (inactive); in test [8], 3.67% (inactive); in [13], 1.85% (inactive). For the same compound, the growth inhibition was 0.98% (inactive) in test [9] and -5.67% (inactive) in test [10]. In addition, the viability increase in test [11] is -6.26% (inactive). For the same compound, the RAM network inhibition in [14] was 6.75% (inactive).
In the case of `O=C(c1cc(C2CC2)on1)N1CCN(C(c2ccccc2)c2ccccc2)CC1`, the viability is 84.5% in test [1]; 84.5% (inactive) in test [3]; 113% (inactive) in [4]; 87.7% (inactive) in [5]; 94.6% in [6] (setting [16]); 87.7% in test [6] (setting [17]). For the same compound, the viability was 90.9% (inactive) in [12] and 76.8% (inactive) in test [15]. Besides, in test [2], the Her2 level was 95.5% (inactive). In addition, in test [6] (H69AR cells + 2 uM doxorubicin), the differential viability (reversal) is -6.88% (inactive). The inhibition was 0.9% (inactive) in test [7], -0.83% (inactive) in test [8] and 0.66% (inactive) in [13]. Besides, the growth inhibition is -17.5% (inactive) in test [9] and -18.4% (inactive) in test [10]. The viability increase in [11] was 2.29% (inactive). For the same compound, in test [14], the RAM network inhibition was 7.26% (inactive).
In the case of `c1ccc(-c2nnc(CSc3nncs3)o2)cc1`, the viability was 104% in test [1]; 104% (inactive) in test [3]; 88.4% (inactive) in test [4]; 106% (inactive) in test [5]; 92.9% in [6] (setting [16]); 106% in test [6] (setting [17]). The viability in test [12] is 106% (inactive). Further, in test [2], the Her2 level is 86.5% (inactive). Also, in test [6] (H69AR cells + 2 uM doxorubicin), the differential viability (reversal) is 13.6% (inactive). The inhibition in test [7] was -3.95% (inactive); in test [8], -4.67% (inactive); in test [13] it was 1.01% (inactive). Also, the growth inhibition was -16% (inactive) in test [9] and 8.37% (inactive) in test [10]. Also, the viability increase in [11] was -0.84% (inactive). For the same compound, in [14], the RAM network inhibition is 5.21% (inactive).
As for `CCCc1nnc2n1N=C(c1ccc(-c3cc(Cl)ccc3Cl)o1)CS2`, the viability in [1] was 108%; in test [3], 108% (inactive); in test [4] it was 97.1% (inactive); in [5] it was 89.2% (inactive); in test [6] (setting [16]), 87.8%; in [6] (setting [17]) it was 89.2%. Also, the viability in [12] was 97.8% (inactive). The Her2 level in test [2] was 94% (inactive). Also, the differential viability (reversal) in test [6] (H69AR cells + 2 uM doxorubicin) is 1.35% (inactive). In addition, the inhibition in test [7] was -1.82% (inactive); in test [8], 0% (inactive); in test [13] it was 1.36% (inactive). For the same compound, the growth inhibition in [9] was -18.6% (inactive); in test [10], 4.29% (inactive). Further, in [11], the viability increase was -2.95% (inactive). In addition, the RAM network inhibition in test [14] was 1.93% (inactive).
As for `COc1ccc(NC(=O)CSc2nc3c(c(=O)n2-c2ccccc2OC)SCC3)cc1`, the viability in test [1] is 102%; in test [3], 102% (inactive); in [4], 87.4% (inactive); in [5] it was 89.7% (inactive); in [6] (setting [16]) it was 95.4%; in [6] (setting [17]) it was 89.7%. In addition, the values for the viability in [12] and in test [15] were 99% (inactive) and 98.9% (inactive), respectively. Besides, in [2], the Her2 level was 110% (inactive). The differential viability (reversal) in [6] (H69AR cells + 2 uM doxorubicin) is -5.71% (inactive). Moreover, the inhibition in [7] is -1.6% (inactive); in test [8] it was -5.5% (inactive); in [13] it was 2.67% (inactive). Moreover, the growth inhibition in test [9] is 1.7% (inactive); in test [10], -1.84% (inactive). The viability increase in test [11] is -0.32% (inactive). Moreover, the RAM network inhibition in test [14] was 3.97% (inactive).
`COc1cc2[nH]c(=O)n(CCCCCC(=O)N3CCN(c4ccccn4)CC3)c(=O)c2cc1OC`: the viability was 104% in test [1]; 104% (inactive) in [3]; 100% (inactive) in test [4]; 89.3% (inactive) in test [5]; 92.1% in test [6] (setting [16]); 89.3% in test [6] (setting [17]). Also, in test [12], the viability was 73.2% (inactive). Besides, the Her2 level in test [2] was 92.5% (inactive). Besides, the differential viability (reversal) in [6] (H69AR cells + 2 uM doxorubicin) is -2.77% (inactive). Further, the inhibition is -5.95% (inactive) in test [7], -4.83% (inactive) in [8] and 1.7% (inactive) in [13]. Besides, the growth inhibition in [9] is -9.93% (inactive); in [10] it was -5.11% (inactive). Besides, the viability increase in test [11] is -4.76% (inactive). The RAM network inhibition in [14] was 3.23% (inactive).
As to `CCCCn1c(SCC(=O)OCC)nc2c1c(=O)[nH]c(=O)n2C`, the viability in test [1] is 100%; in [3] it was 100% (inactive); in [4], 96.8% (inactive); in test [5] it was 97.3% (inactive); in test [6] (setting [16]), 96.8%; in test [6] (setting [17]), 97.3%. For the same compound, the viability in test [12] is 94.4% (inactive); in test [15], 91.6% (inactive). Further, in [2], the Her2 level was 93% (inactive). Moreover, the differential viability (reversal) in test [6] (H69AR cells + 2 uM doxorubicin) is 0.46% (inactive). Besides, the values for the inhibition in [7], in [8] and in test [13] were -2.53% (inactive), 0.33% (inactive) and 1.31% (inactive), respectively. For the same compound, the growth inhibition in [9] is 0.935% (inactive); in test [10] it was 1.66% (inactive). Moreover, the viability increase in test [11] is -2.5% (inactive). In addition, the RAM network inhibition in [14] is 0.35% (inactive).
In the case of `Cc1ccc(S(=O)(=O)N2CCOCC2)cc1C(=O)Nc1nc(-c2cccnc2)cs1`, the viability is 106% in [1]; 106% (inactive) in test [3]; 88.8% (inactive) in test [4]; 103% (inactive) in test [5]; 94.3% in test [6] (setting [16]); 103% in [6] (setting [17]). The viability in test [12] is 96.8% (inactive). For the same compound, the Her2 level in test [2] was 91% (inactive). Besides, the differential viability (reversal) in [6] (H69AR cells + 2 uM doxorubicin) is 9% (inactive). For the same compound, the inhibition in [7] was 0% (inactive); in test [8], -3.33% (inactive); in [13] it was 1.93% (inactive). The growth inhibition in [9] was -14.2% (inactive); in test [10], -6.87% (inactive). The viability increase in test [11] was -1.69% (inactive). Moreover, in test [14], the RAM network inhibition is 3.11% (inactive).

These data come from PubChem BioAssay.
